Records with an inconclusive call do not appear. Active and inactive are the calls of the source. Unless noted, the call rests on the fitted dose curve; in most records, active means well fitted curve in the direction sought with a large enough effect in the repeat runs; inconclusive means weak or mixed curves; inactive means no such curve, though single readings can be large; an effect the other way counts as inactive or inconclusive.
Tests used:
[1] = qHTS assay for small molecule agonists of the p53 signaling pathway (AID 651631; calls by dose curve; further: nearly all actives have a fitted effect of over 15% in size)
How it was run: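 Testing took place in human colorectal HCT-116 cells with stable p53RE-driven beta-lactamase. After 16 h of compound exposure at 37 °C, a FRET substrate was added and fluorescence recorded 2 h later.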

[2] = qHTS assay for small molecules that induce genotoxicity in human embryonic kidney cells expressing luciferase-tagged ATAD5 (AID 651632); further: nearly all actives have a fitted effect of over 15% in size
How it was run: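 Quantitative HTS in HEK293T expressing luciferase-tagged ATAD5, whose levels rise upon DNA damage. Exposure ran 16 hr at 37C and 5% CO2, with luminescence read 30 min after Amplite addition at room temperature.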

[3] = qHTS assay for small molecule agonists of the p53 signaling pathway - cell viability (AID 651633; calls by dose curve; further: series mostly up to about 83 µM; nearly all actives have a fitted effect of over 30% in size)
How it was run: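 p53RE-bla cells, seeded at 4,000 per well and rested 5 h at 37 C/5% CO2, received compounds in DMSO for 16 h at 37 C. CellTiter-Glo was then added, and luminescence was read after 30 min at room temperature to gauge cytotoxicity.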

[4] = qHTS assay for small molecules that induce genotoxicity in human embryonic kidney cells expressing luciferase-tagged ATAD5 - cell viability (AID 651634; calls by dose curve; further: nearly all actives have a fitted effect of over 25% in size)
How it was run: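 After 15.5 hr incubation with compound at 37C, 5% CO2, HEK293T ATAD5-luciferase cells received CellTiter-Fluor reagent; fluorescence intensity was quantified following 30 min at 37C.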

[5] = qHTS assay to test for compound auto fluorescence at 535 nm (green) in HepG2 cells (AID 720675)
[6] = qHTS assay to test for compound auto fluorescence at 460 nm (blue) in HEK293 cells (AID 720678)
How it was run: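 Measured: blue fluorescence (Ex 405/Em 460 nm) of compound-treated HEK293 cells, incubated overnight at 37C with 5% CO2 and scaled to triamterene equivalents.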

[7] = qHTS assay for small molecule disruptors of the mitochondrial membrane potential - cell viability (AID 720634; calls by dose curve;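 further: human HepG2 liver cancer cells; series mostly up to about 83 µM; nearly all actives have a fitted effect of over 20% in size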)
How it was run: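 ATP-based luminescent viability readout (CellTiter-Glo, 30 min, room temperature) in HepG2 cells multiplexed with the m-MPI membrane potential dye; compound exposure lasted 1 hr at 37 C.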

[8] = qHTS assay to test for compound auto fluorescence at 590 nm (red) in HepG2 cells (AID 720674)
How it was run: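 Compound auto-fluorescence is scored relative to Rose Bengal sodium, measured at 540/590 nm in live HepG2 cultures after 1 hr compound contact (37 C, 5% CO2).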

[9] = qHTS assay to test for compound auto fluorescence at 590 nm (red) in HEK293 cells (AID 720679)
How it was run: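 Using HEK293 cells at 2,000 per well, the screen added 23 nL of each compound after cell attachment and incubated overnight (37C, 5% CO2). The plate reader then captured red-label fluorescence, Ex/Em 540/590nm.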

[10] = qHTS assay for small molecule disruptors of the mitochondrial membrane potential (AID 720635); further: potency means the concentration at half of the fitted maximal effect
How it was run: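 HepG2 cells (2,000/well) attached overnight at 37C, then took compound for 1 hr at 37C, 5% CO2. Mito-MPS dye was added for 30 min; fluorescence was read at 490/535 nm (monomers) and 540/590 nm (aggregates).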
On the % scale 0 is the no-effect control and ±100 the full control effect.

C#CC(C)N(C)C(=O)Nc1ccc(Cl)cc1 (stereo not given)
inactive: outcome [1] | Potency [2] | outcome [3] | Potency [4] | outcome [5] | outcome [6]

CCOc1cc([N+](=O)[O-])c(OCC)cc1N1CCOCC1
inactive: outcome [1] | Potency [2] | outcome [3] | outcome [7] | outcome [8] | outcome [5] | outcome [6] | outcome [9]

CC(C)(C)NC(N)=O
inactive: outcome [1] | Potency [2] | outcome [3] | Potency [4] | outcome [8] | outcome [5] | outcome [6] | outcome [9]

CCCCNC1CC(C)(C)NC(C)(C)C1
inactive: outcome [1] | Potency [2] | outcome [3] | Potency [4] | outcome [7] | outcome [8] | outcome [5] | outcome [6] | outcome [9]

CCC(C)NC(N)=O (stereo not given)
inactive: outcome [1] | Potency [2] | outcome [3] | Potency [4] | outcome [7] | outcome [5] | outcome [6] | outcome [9]

CCCCCCCCCC(C)=O
inactive: outcome [1] | Potency [2] | outcome [3] | Potency [4] | outcome [7] | outcome [5] | outcome [6]

CC(C)CC(C)CC(C)CC(C)COC(=O)c1ccccc1C(=O)OCC(C)CC(C)CC(C)CC(C)C (stereo not given)
inactive: outcome [1] | Potency [2] | outcome [3] | Potency [4] | outcome [7] | outcome [8] | outcome [5] | outcome [6] | outcome [9]

Nc1nnc(-c2cccc(Cl)c2Cl)c(N)n1
inactive: outcome [1] | Potency [2] | outcome [3] | Potency [4] | outcome [8] | outcome [5] | outcome [6]

CC(=O)Nc1ccc(S(=O)(=O)Nc2ccc([N+](=O)[O-])cc2)cc1
inactive: outcome [1] | Potency [2] | outcome [3] | outcome [7] | outcome [8] | outcome [5] | outcome [6] | outcome [9]

COCCOCCOCCOCCOCCO
inactive: outcome [1] | Potency [2] | outcome [3] | Potency [4] | outcome [7] | outcome [8] | outcome [5] | outcome [6] | outcome [9]

CC(S)C(=O)NCC(=O)O (stereo not given)
inactive: outcome [1] | Potency [2] | outcome [3] | Potency [4] | outcome [8] | outcome [5] | outcome [6] | outcome [9]

O=C(/N=N/C(=O)OCc1ccccc1)OCc1ccccc1
inactive: outcome [1] | Potency [2] | outcome [3] | Potency [4] | outcome [8] | outcome [5] | outcome [6] | outcome [9]

Cc1cccc(C)c1OCC(C)N (stereo not given)
inactive: outcome [1] | Potency [2] | outcome [3] | Potency [4] | outcome [8] | outcome [5] | outcome [6] | outcome [9]

CCCCCCCC/C=C\CCCCCCCC(=O)OCCCC
inactive: outcome [1] | Potency [2] | outcome [3] | Potency [4] | outcome [7] | fluorescence, relative to Rose Bengal [8] 0.139% [at 18.6 µM] | fluorescence, % of fluorescein control [5] -0.0204% [at 18.6 µM] | fluorescence, % of triamterene [6] -0.0584% [at 18.6 µM] | fluorescence, % of fluorescent control [9] 0.3% [at 18.6 µM]

COC(=O)C1CC(=O)C(C(=O)OC)CC1=O (stereo not given)
inactive: activation [1] -2.34% [at 8.3 µM] | activation [2] 2.21% [at 8.08 µM] | activity change, negative = cytotoxicity [3] 20.9% [at 8.08 µM] | activity, negative = cytotoxicity [4] 31.1% [at 8.08 µM] | activity change, negative = cytotoxicity [7] 10.5% [at 8.08 µM] | fluorescence, % of fluorescein control [5] 0.0015% [at 3.72 µM] | fluorescence, % of triamterene [6] 1.94% [at 3.72 µM] | fluorescence, % of fluorescent control [9] 0.169% [at 3.72 µM]

O=C(O)C(=O)Cc1ccccc1
inactive: outcome [1] | Potency [2] | outcome [3] | Potency [4] | outcome [7] | outcome [8] | outcome [5] | outcome [6] | outcome [9]

CC1(C)S[C@@H]2[C@H](N=CN3CCCCCC3)C(=O)N2[C@H]1C(=O)O
inactive: outcome [1] | Potency [2] | outcome [3] | Potency [4] | outcome [7] | outcome [5] | outcome [6] | outcome [9]

Brc1ccc(-c2ccccc2)cc1
inactive: outcome [1] | Potency [2] | outcome [3] | Potency [4] | outcome [8] | outcome [5] | outcome [6] | outcome [9]

CCCCCCCCC(=O)Cl
inactive: outcome [1] | Potency [2] | outcome [3] | Potency [4] | outcome [7] | outcome [5] | outcome [6] | outcome [9]

CN(C)CCOCCO
inactive: Potency [2] | outcome [3] | Potency [4] | outcome [7] | Potency [10] | outcome [5] | outcome [6] | outcome [9]

NNc1nnc(NN)c2ccccc12
inactive: Potency [2] | outcome [3] | Potency [4] | outcome [7] | outcome [8] | outcome [5] | outcome [6]

CC(CC=O)CCCC(C)(C)O (stereo not given)
inactive: Potency [2] | outcome [3] | Potency [4] | outcome [7] | Potency [10] | outcome [5] | outcome [6] | outcome [9]

CCN(C)C(=O)Oc1cccc([C@H](C)N(C)C)c1
inactive: Potency [2] | outcome [3] | Potency [4] | outcome [7] | outcome [8] | outcome [5] | outcome [6] | outcome [9]

O=P(O)(O)OP(=O)(O)O
inactive: outcome [1] | outcome [3] | Potency [4] | outcome [7] | Potency [10] | outcome [8] | outcome [5] | outcome [6] | outcome [9]

O=C(O)c1ccc(Cl)cc1Cl
inactive: Potency [2] | outcome [3] | Potency [4] | outcome [7] | Potency [10] | outcome [8] | outcome [5] | outcome [6] | outcome [9]

C=CC(OCC)OCC
inactive: outcome [1] | outcome [3] | Potency [4] | outcome [7] | outcome [8] | outcome [5] | outcome [6] | outcome [9]

COC(=O)CCc1ccc(OCC(O)CNC(C)C)cc1 (stereo not given)
inactive: Potency [2] | outcome [3] | Potency [4] | outcome [7] | Potency [10] | outcome [8] | outcome [5] | outcome [6] | outcome [9]

O=C(NCC(O)CO)c1c(I)c(C(=O)NCC(O)CO)c(I)c(N(CCO)C(=O)CO)c1I (stereo not given)
inactive: outcome [1] | outcome [3] | Potency [4] | outcome [7] | Potency [10] | fluorescence, relative to Rose Bengal [8] -0.211% [at 18.6 µM] | fluorescence, % of fluorescein control [5] -0.0278% [at 18.6 µM] | fluorescence, % of triamterene [6] 0.0229% [at 18.6 µM] | fluorescence, % of fluorescent control [9] -0.351% [at 18.6 µM]

C=C(C)C(=O)OCCOP(=O)(O)OCCOC(=O)C(=C)C
inactive: Potency [2] | outcome [3] | Potency [4] | outcome [7] | Potency [10] | outcome [8] | outcome [5] | outcome [6] | outcome [9]

CCOC(=O)CC(=O)c1ccccc1
inactive: Potency [2] | outcome [3] | Potency [4] | outcome [7] | outcome [8] | outcome [5] | outcome [6] | outcome [9]

CC(C)OC(=O)CCCCC(=O)OC(C)C
inactive: Potency [2] | outcome [3] | Potency [4] | outcome [7] | outcome [8] | outcome [5] | outcome [6] | outcome [9]
active: Potency [10] 54.6 µM

On1nnc2ccccc21
inactive: outcome [1] | outcome [3] | outcome [7] | Potency [10] | outcome [8] | outcome [5] | outcome [6] | outcome [9]

C[Si](C)(C)C
inactive: Potency [2] | outcome [3] | Potency [4] | outcome [7] | Potency [10] | outcome [8] | outcome [5] | outcome [6] | outcome [9]

COc1ccc2c(c1)C(=O)N(CCc1ccc(S(=O)(=O)NC(=O)NC3CCCCC3)cc1)C(=O)C2(C)C
inactive: Potency [2] | outcome [3] | Potency [4] | outcome [7] | fluorescence, relative to Rose Bengal [8] 0.0268% [at 18.6 µM] | fluorescence, % of fluorescein control [5] -0.152% [at 18.6 µM] | fluorescence, % of triamterene [6] 0.056% [at 18.6 µM] | fluorescence, % of fluorescent control [9] -0.014% [at 18.6 µM]

OC[C@H](Cc1cccc(O)c1)[C@H](CO)Cc1cccc(O)c1
inactive: Potency [2] | outcome [3] | Potency [4] | outcome [7] | outcome [8] | outcome [5] | outcome [6]

COc1nccnc1NS(=O)(=O)c1ccc(N)cc1
inactive: Potency [2] | outcome [3] | Potency [4] | outcome [7] | outcome [8] | outcome [5] | outcome [6]

CC(C)NCC(O)COc1cccc2[nH]ccc12 (stereo not given)
inactive: outcome [1] | outcome [3] | outcome [7] | Potency [10] | outcome [5] | outcome [6]

CCC(CC)CO
inactive: Potency [2] | outcome [3] | Potency [4] | outcome [7] | Potency [10] | outcome [8] | outcome [5] | outcome [6]

CCCCCCOc1ccccc1C(N)=O
active: Potency [10] 6.68 µM
inactive: Potency [2] | outcome [3] | Potency [4] | outcome [7] | outcome [8] | outcome [5] | outcome [6] | outcome [9]

NCCN1CCOCC1
inactive: outcome [1] | outcome [3] | Potency [4] | outcome [7] | Potency [10] | outcome [8] | outcome [5] | outcome [6] | outcome [9]

CC/C=C\CC1=C(C)CCC1=O
inactive: Potency [2] | outcome [3] | Potency [4] | outcome [7] | outcome [8] | outcome [5] | outcome [6] | outcome [9]

CC(=O)Nc1cccc(C)c1
inactive: Potency [2] | outcome [3] | Potency [4] | outcome [7] | Potency [10] | outcome [8] | outcome [5] | outcome [6] | outcome [9]

O=S(=O)(O)c1cc(O)c2ccc(Nc3ccccc3)cc2c1
inactive: Potency [2] | outcome [3] | Potency [4] | outcome [7] | outcome [8] | outcome [5] | outcome [6] | outcome [9]
